Laboratory results as given in PubChem BioAssay (NCATS).
Inconclusive results are not listed. The source made the active and inactive calls. Calls come from the whole dose curve; as a rule, active = well fitted curve in the direction sought with a large enough effect; inconclusive = small, poorly fitted or top-dose-only effect, or another doubt; inactive = no such curve, though single readings can be large; an effect the other way counts as inactive or inconclusive.

What was measured:
[1] = target: ATP-dependent 6-phosphofructokinase (Trypanosoma brucei brucei) (UniProt O15648); test: qHTS Assay to Find Inhibitors of T. brucei phosphofructokinase: hit validation (AID 492961);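 note: luminescence reports ADP formed as PFK phosphorylates fructose-6-phosphate with ATP; % is set by controls: 0 for no effect and ±100 for the full control effect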
Sequence of ATP-dependent 6-phosphofructokinase (Trypanosoma brucei brucei) (O15648 whole entry, looked up): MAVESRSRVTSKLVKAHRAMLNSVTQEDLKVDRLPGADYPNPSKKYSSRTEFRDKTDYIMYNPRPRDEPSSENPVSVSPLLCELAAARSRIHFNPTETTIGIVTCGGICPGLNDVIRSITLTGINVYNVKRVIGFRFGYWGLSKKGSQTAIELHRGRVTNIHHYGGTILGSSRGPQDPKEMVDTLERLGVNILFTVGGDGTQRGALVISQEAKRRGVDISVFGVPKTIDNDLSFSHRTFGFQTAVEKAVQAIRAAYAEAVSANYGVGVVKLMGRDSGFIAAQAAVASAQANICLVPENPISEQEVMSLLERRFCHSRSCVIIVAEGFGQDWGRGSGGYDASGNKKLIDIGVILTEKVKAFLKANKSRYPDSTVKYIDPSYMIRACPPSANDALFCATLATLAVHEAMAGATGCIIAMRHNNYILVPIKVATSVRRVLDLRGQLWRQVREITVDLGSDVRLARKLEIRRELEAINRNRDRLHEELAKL
Summary of the method: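 Reaction: 0.1 M triethanolamine pH 8.0, 5 mM MgCl2, F6P 0.5 mM, ATP 0.1 mM, PFK 1.25 nM, 45 min RT. Read-out: ADP-Glo luminescence. Analysis: concentration-response fits, classed by r2 and efficacy.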

[2] = qHTS profiling for inhibitors of Plasmodium falciparum proliferation (AID 504749); note: potency is the fitted concentration of half-maximal effect;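 for activity, negative = inhibition: 0% = DMSO vehicle and full inhibition = artemisinin control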; for all read-outs here: nearly all actives have a fitted effect of over 60% in size; conditions: P. falciparum in erythrocytes, SYBR Green DNA, 72 h; for activity, negative = inhibition: at 28.7 µM (top of the series)
Summary of the method: (§1)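 Parasite proliferation within erythrocytes, 72 h exposure. Endpoint: SYBR Green I fluorescence after overnight lysis at room temperature. Controls: 0.29 uM artemisinin, DMSO.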

[3] = test system: 3D7; test: as above; conditions: P. falciparum in erythrocytes, SYBR Green DNA, 72 h; series mostly up to 28.7 µM
Summary of the method: as §1

[4] = test system: CP191; test: as above; conditions: P. falciparum in erythrocytes, SYBR Green DNA, 72 h; series mostly up to 28.7 µM
Summary of the method: as §1

[5] = test system: CP192; test: as above; conditions: P. falciparum in erythrocytes, SYBR Green DNA, 72 h; series mostly up to 28.7 µM
Summary of the method: as §1

[6] = test system: CP237; test: as above; conditions: P. falciparum in erythrocytes, SYBR Green DNA, 72 h; series mostly up to 28.7 µM
Summary of the method: as §1

[7] = test system: CP262; test: as above; conditions: P. falciparum in erythrocytes, SYBR Green DNA, 72 h; series mostly up to 28.7 µM
Summary of the method: as §1

[8] = test system: CP268; test: as above; conditions: P. falciparum in erythrocytes, SYBR Green DNA, 72 h; series mostly up to 28.7 µM
Summary of the method: as §1

[9] = test system: Dd2; test: as above; conditions: P. falciparum in erythrocytes, SYBR Green DNA, 72 h; series mostly up to 28.7 µM
Summary of the method: as §1

[10] = test system: ECU; test: as above; conditions: P. falciparum in erythrocytes, SYBR Green DNA, 72 h; series mostly up to 28.7 µM
Summary of the method: as §1

[11] = test system: GB4; test: as above; conditions: P. falciparum in erythrocytes, SYBR Green DNA, 72 h; series mostly up to 28.7 µM
Summary of the method: as §1

[12] = test system: HB3; test: as above; conditions: P. falciparum in erythrocytes, SYBR Green DNA, 72 h; series mostly up to 28.7 µM
Summary of the method: as §1

[13] = test system: PC49; test: as above; conditions: P. falciparum in erythrocytes, SYBR Green DNA, 72 h; series mostly up to 28.7 µM
Summary of the method: as §1

[14] = test system: TAB113; test: as above; conditions: P. falciparum in erythrocytes, SYBR Green DNA, 72 h; series mostly up to 28.7 µM
Summary of the method: as §1

[15] = test system: W2; test: as above; conditions: P. falciparum in erythrocytes, SYBR Green DNA, 72 h; series mostly up to 28.7 µM
Summary of the method: as §1

CC(O)C(N)C(=O)O (stereo unspecified)
inactive: Potency [1] | activity, negative = inhibition ([2]; parasite line A) 4.5% | activity, negative = inhibition ([2]; parasite line B) 11.6% | Potency [3] | Potency [4] | Potency [5] | Potency [6] | Potency [7] | Potency [8] | Potency [9] | Potency [10] | Potency [11] | Potency [12] | Potency [13] | Potency [14] | Potency [15]

C=CC1CN2CCC1CC2[C@@H](O)c1ccnc2ccc(OC)cc12 (stereo partly specified)
inactive: Potency [1]
active: Potency ([2]; parasite line A) 50.1 nM | Potency ([2]; parasite line B) 56.2 nM | Potency [3] 79.4 nM | Potency [4] 224 nM | Potency [5] 757 nM | Potency [6] 891 nM | Potency [7] 338 nM | Potency [8] 536 nM | Potency [9] 282 nM | Potency [10] 112 nM | Potency [11] 135 nM | Potency [12] 158 nM | Potency [13] 282 nM | Potency [14] 355 nM | Potency [15] 190 nM

C=NC(C(=O)NC1C(=O)N2C1SC(C)(C)C2C(=O)O)c1ccccc1 (stereo unspecified)
inactive: Potency [1] | activity, negative = inhibition ([2]; parasite line A) 7.65% | activity, negative = inhibition ([2]; parasite line B) -6.25% | Potency [3] | Potency [4] | Potency [5] | Potency [6] | Potency [7] | Potency [8] | Potency [9] | Potency [10] | Potency [11] | Potency [12] | Potency [13] | Potency [14] | Potency [15]

CC(=O)OCC(=O)[C@@]1(O)CCC2C3CCC4=CC(=O)C=CC4(C)C3C(O)C[C@]21C (stereo partly specified)
inactive: Potency [1] | activity, negative = inhibition ([2]; parasite line A) 8.28% | activity, negative = inhibition ([2]; parasite line B) 10.3% | Potency [3] | Potency [4] | Potency [5] | Potency [6] | Potency [7] | Potency [8] | Potency [9] | Potency [10] | Potency [11] | Potency [12] | Potency [13] | Potency [14] | Potency [15]

OCC1O[C@@H](O[C@@H]2C(CO)OC(O)C(O)C2O)C(O)C(O)C1O (stereo partly specified)
inactive: Potency [1] | activity, negative = inhibition ([2]; parasite line A) 8.35% | activity, negative = inhibition ([2]; parasite line B) 4.55% | Potency [3] | Potency [4] | Potency [5] | Potency [6] | Potency [7] | Potency [8] | Potency [9] | Potency [10] | Potency [11] | Potency [12] | Potency [13] | Potency [14] | Potency [15]

C=C(NCc1ccccc1)c1ccccc1O
inactive: Potency [1] | activity, negative = inhibition ([2]; parasite line A) 12.8% | activity, negative = inhibition ([2]; parasite line B) 10.7% | Potency [3] | Potency [4] | Potency [5] | Potency [6] | Potency [7] | Potency [8] | Potency [9] | Potency [10] | Potency [11] | Potency [12] | Potency [13] | Potency [14] | Potency [15]
